Compounds with a hit are over-represented: about 4.7% of the library has one in this group of screens.
TRHR enhancer – qHTS for Small Molecule Agonists and Allosteric Enhancers of Human TRH Receptor: Primary Screen for Enhancers | TRHR cells, fluo-8 calcium fluorescence, EC20 TRH enhancement | enhancement, % at 2 µM | actives 0.66% (n = 360,000); in the data active = enhancement above about 30%; note: 0% is about no effect
Target sequence (P34981 whole entry, looked up): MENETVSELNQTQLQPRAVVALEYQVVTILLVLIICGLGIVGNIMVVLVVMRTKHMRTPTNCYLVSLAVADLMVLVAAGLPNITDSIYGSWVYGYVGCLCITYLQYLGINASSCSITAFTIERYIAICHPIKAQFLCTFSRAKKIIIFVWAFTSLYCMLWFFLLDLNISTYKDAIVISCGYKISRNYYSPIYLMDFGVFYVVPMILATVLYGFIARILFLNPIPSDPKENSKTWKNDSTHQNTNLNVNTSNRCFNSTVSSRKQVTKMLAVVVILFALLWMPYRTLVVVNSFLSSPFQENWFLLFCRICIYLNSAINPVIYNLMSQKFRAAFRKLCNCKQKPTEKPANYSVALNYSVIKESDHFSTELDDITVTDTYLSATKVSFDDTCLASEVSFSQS
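Enhancer read-out: after compound pinning and an initial kinetic agonist-mode read, an EC20 of TRH (10 nM final) was injected and fluo-8 calcium signal (Ex 480/Em 530) followed at 1 s/cycle for 100 cycles in TRHR-expressing cells.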
D1 antagonist – Antagonist of Human D 1 Dopamine Receptor: qHTS. D(1A) dopamine receptor (Homo sapiens), P21728. HEK293 TREx D1 cells, calcium flux, dopamine EC80; hits give low values. activity change, negative = inhibition, % at 10 µM. actives 3.2% (n = 360,000); in the data active = activity change below about -30%; note: % is set by controls: 0 for no effect and ±100 for the full control effect
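Using tetracycline-induced force-coupled D1 Hek293 cells and a calcium dye, signals were followed for 180 s after compound, then for 180 s after EC80 dopamine, to detect inhibitors.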
D1 potentiator – Potentiators of Human D1 Dopamine Receptor: qHTS; D(1A) dopamine receptor (Homo sapiens), P21728; HEK293 TREx D1 cells, calcium flux, dopamine EC20 potentiation; potentiation, % at 10 µM; actives 0.036% (n = 360,000); in the data active = potentiation above about 30%; note: 0% is about no effect
TRHR agonist – qHTS for Small Molecule Agonists and Allosteric Enhancers of Human TRH Receptor: Primary Screen for Agonists | AID 493084, 2011 | activation, % at 2 µM | TRHR cells, calcium flux fluo-8, FDSS agonist mode | Thyrotropin-releasing hormone receptor (Homo sapiens), P34981 | actives 0.18% (n = 360,000); note: 0% is about no effect
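Steps: seed TRHR cells overnight; add fluo-8 no-wash Ca dye, RT 30 min–1.5 h; record 10 s baseline; pin-transfer compounds; monitor fluorescence 1 cycle/s for the agonist window. Calcium increases flag candidate agonists.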
D1 agonist – Allosteric Agonists of the Human D1 Dopamine Receptor: qHTS; D(1A) dopamine receptor (Homo sapiens), P21728; HEK293 T-REx D1 cells, calcium flux, agonist mode; activation, % at 2 µM; actives 1% (n = 360,000); note: 0% is about no effect
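Agonism was scored from calcium flux recorded over 180 s (1 read/s) after pintool compound addition, following a 10-cycle baseline. Cells were inducible force-coupled HEK293 TREx D1, plated overnight at 30 C and loaded with no-wash calcium dye.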
* marks the source's active call; other numbers are inactive results; nt = no result shown. Cut-off read from the data, not from the text of the source, unless noted: active = activation above about 30%; inactive = the rest.

SMILES | TRHR enhancer | D1 antagonist | D1 potentiator | TRHR agonist | D1 agonist
COc1ccc(N2CCN(CC(O)COc3ccc(F)cc3)CC2)cc1 (stereo not drawn) | 11 | -66* | -22 | 0 | 12
COc1ccc(Cl)cc1NS(=O)(=O)c1cc(-c2cc(C)no2)ccc1C | -2 | -10 | -3 | 0 | 3
C=CCn1c(=O)c2ccc(C(=O)NCc3ccccc3)cc2n(Cc2ccc(C)cc2)c1=O | 3 | -30* | -4 | -2 | -2
COc1ccc(-c2sc(NC(C)=O)nc2-c2ccccc2)cc1 | -1 | -17 | -11 | 0 | 0
Cc1ccc(Sc2ncccc2[N+](=O)[O-])cc1 | 7 | -17 | -3 | 0 | 6
CCOc1cc(CNCCc2ccc(S(N)(=O)=O)cc2)ccc1OCC(=O)NC(C)(C)C | 3 | -1 | -2 | 0 | 2
COC(=O)c1ccc(C(=O)OC)c(NC(=O)CN(C)Cc2cccc(Cl)c2Cl)c1 | 19 | 1 | 9 | 0 | 10
Cc1ccc(S(=O)(=O)N(CC(=O)Nc2cccc(C(F)(F)F)c2)C(=O)N2CCN(C)CC2)cc1 | 16 | -38* | -6 | 0 | 2
COc1cc(CNCCCN2CCOCC2)ccc1OCC(=O)NC(C)(C)C | -4 | 7 | -6 | 1 | 2
O=C(NC1CCCc2ccccc21)c1cccc(Br)c1 (stereo not drawn) | -2 | -44* | -2 | -1 | 3
CCCCn1c(C2CC(=O)N(c3ccc(OCC)cc3)C2)nc2ccccc21 (stereo not drawn) | 3 | -5 | 1 | -1 | -1
O=C(Nc1ccc(S(=O)(=O)N2CCOCC2)cc1)C1CCCCC1 | 3 | -2 | 43* | 0 | 6
Cc1ccc(S(=O)(=O)N2CCCC(C(=O)NCc3ccco3)C2)cc1Cl (stereo not drawn) | 3 | 5 | 2 | 0 | -1
CCOC(=O)c1sc2nc(C)nc(NCc3ccc(F)cc3)c2c1C | 2 | 3 | 1 | 1 | 4
COc1ccc(CNc2ncc(-c3ccccc3)n2C)c(OC)c1OC | 3 | -30* | -2 | -1 | 3
Cc1nn2c(=O)cc(CN(C)c3ccccc3)nc2s1 | 1 | 15 | -5 | -1 | 5
CCc1nnc(NC(=O)C2Cc3ccccc3CN2S(=O)(=O)c2cccs2)s1 (stereo not drawn) | 32* | 11 | -1 | -1 | 2
Clc1ccc(-c2nnc3n2CCCS3)cc1 | 34* | 23 | -1 | -1 | 1
Cn1c(=O)c(C(=O)COc2ccc(C#N)cc2)c(N)n(Cc2ccccc2)c1=O | 1 | -18 | 0 | 10 | 59*
